An excerpt weighted towards active compounds, which were near 2.1% of everything screened.
Myeloid diff MLP – induction of myeloid progenitor differentiation, primary screen, cell-based, flow cytometry, MLPCN library; calls only at 10 µM; 1% of 360,000 active; ER-HoxA9 myeloid progenitors, lysozyme-GFP differentiation;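 active = normalized GFP-positive differentiation at or above the plate's own cutoff, the solvent-only control mean plus 3 SD; inconclusive = no clear call, values can overlap the other calls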;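 also: cells exposed to compound for four days before flow analysis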
Rpn11 inh – Rpn11 (PSMD14) deubiquitinase inhibitors, primary screen, biochemical, fluorescence polarization, uHTS. 26S proteasome non-ATPase regulatory subunit 14 (Homo sapiens), O00487. human 26S proteasome, Ub4-pepOG fluorescence polarization; 20S core pre-blocked with epoxomicin. inhibition, % at 20 µM. 0.59% of 360,000 active;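 active = inhibition at 20 µM, scaled to each plate's controls, above about 33%, limit read from the data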
Target sequence (O00487 whole entry, looked up): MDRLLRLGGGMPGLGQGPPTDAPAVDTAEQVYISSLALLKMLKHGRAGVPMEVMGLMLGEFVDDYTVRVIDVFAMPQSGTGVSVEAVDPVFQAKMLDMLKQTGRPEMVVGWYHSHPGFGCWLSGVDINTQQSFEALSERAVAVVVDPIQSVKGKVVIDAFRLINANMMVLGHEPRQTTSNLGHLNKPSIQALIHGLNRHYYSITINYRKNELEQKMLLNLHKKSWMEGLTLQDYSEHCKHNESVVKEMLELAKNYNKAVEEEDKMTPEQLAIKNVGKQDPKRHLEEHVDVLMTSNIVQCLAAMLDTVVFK
TPT1 inh – Candida albicans TPT1 enzyme inhibitors, primary screen, biochemical, fluorescence polarization; inhibition, % at 5 µM; AID 1962, 2009; 0.81% of 300,000 active; recombinant caTPT1, FP RNA substrate dephosphorylation;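 active = inhibition above the mean of all tested compounds plus 3 SD, set per screening campaign, cut at about 24% in these data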
HNF4A DNA FP – change in binding of human HNF4A to DNA, primary screen, biochemical, fluorescence polarization, FITC-DNA | activity change, % at 10 µM | AID 1224865, 2016 | Hepatocyte nuclear factor 4-alpha (Homo sapiens), P41235 | 0.3% of 360,000 active | 1 h; in the data active = activity change above about 30%, passing the limit was not always enough
Rpn11 inh conf – Rpn11 (PSMD14) deubiquitinase inhibitors, confirmation, biochemical, fluorescence polarization, single concentration; shares compounds with Rpn11 inh; purified human 26S proteasome, Ub4-pepOG fluorescence polarization; proteasome pretreated with epoxomicin; inhibition, % at 20 µM; 29% of 1,900 active
MMP-2 inh – MMP-2 enzyme inhibition, confirmation, counter-screen for RPN11 inhibitor project, biochemical, fluorescence, single concentration. inhibition, % at 20 µM. recombinant MMP-2, FRET peptide cleavage fluorescence. 4% of 1,900 active. AID 602330, 2012. shares compounds with Rpn11 inh;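 also: human MMP-2 activated beforehand with APMA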
Thrombin inh – bovine thrombin protease inhibition, confirmation, counter-screen for Rpn11 inhibitor project, biochemical, fluorescence polarization, single concentration; shares compounds with Rpn11 inh; bovine thrombin cleavage of Ub4-pepOG; inhibition, % at 20 µM; 13% of 1,900 active;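 active = mean inhibition at least 40% at 20 µM, or signal 3 deviations below plate average, so some actives read negative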
Each line names hits and unclear results; the compound was inactive in the other large screens (follow-up assays come after a bar, where shown). Rule as the data show it, unless noted: active = inhibition above about 40%; inactive = the rest.

CCc1nc2ccccc2c(C(=O)Nc2cccc(C)c2)c1C	none
O=C(NCc1ccccc1Cl)C1CCCN(S(=O)(=O)c2cccc3nonc23)C1 (stereo not given)	none
COc1ccc(C2C(C#N)=C3NC(=O)c4c(sc5c4CCCCC5)N3C3=C2C(=O)CC(C)(C)C3)cc1 (stereo not given)	none
COc1ccc(C2CC(c3ccccc3)=NN2C(=O)COC(=O)c2ccc(Cl)nc2)cc1 (stereo not given)	Rpn11 inh 42 | Rpn11 inh conf inactive | MMP-2 inh inactive | Thrombin inh inactive
CCN(CC)c1ccc(NC(=O)CSc2nc3nc(C)cc(C)c3c(=O)[nH]2)cc1	none
NS(=O)(=O)c1ccc(CCNC(=O)c2cc3ccccc3s2)cc1	none
COc1ccc(C)cc1S(=O)(=O)N(C)CC(=O)N1CCCC1	none
CCOc1ccc(N(CC(=O)Nc2ccc(F)c(F)c2)S(=O)(=O)c2c(C)noc2C)cc1	none
CCOc1ccc(C(=O)N/N=C/c2cc(Cl)ccc2[N+](=O)[O-])cc1	Rpn11 inh 59 | Rpn11 inh conf 41 | MMP-2 inh inactive | Thrombin inh inactive
CN(Cc1ccccc1)C(=O)C1CCN(S(=O)(=O)c2cccc3nonc23)CC1	none
COc1ccc(C2CC(c3cccs3)=NN2C(=O)CSC2=NCCS2)cc1 (stereo not given)	Rpn11 inh 80 | Rpn11 inh conf inactive | MMP-2 inh inactive | Thrombin inh inactive
Cc1cc(C)c2nc(N3C(=O)C(O)=C(C(=O)c4ccco4)C3c3ccco3)sc2c1 (stereo not given)	Rpn11 inh 39 | Rpn11 inh conf inactive | MMP-2 inh inactive | Thrombin inh inactive
COc1ccc(Cc2c(-c3ccc(F)cc3)nc3c(C)cc(Br)cn23)c(C)c1	none (no result: TPT1 inh)
CC1(C)CC(NC(=O)c2cc(S(=O)(=O)N3CCCCC3)ccc2Cl)CC(C)(C)N1	none
FC(F)Sc1ccc(NC(=S)NC2CCC(NC(=S)Nc3ccc(SC(F)F)cc3)CC2)cc1 (stereo not given)	Rpn11 inh 143 | Rpn11 inh conf inactive | MMP-2 inh inactive | Thrombin inh inactive
O=C1NC(=S)SC1=Cc1cc(Br)ccc1O	Rpn11 inh 48, HNF4A DNA FP 80 (no result: TPT1 inh) | Rpn11 inh conf inactive | MMP-2 inh inactive | Thrombin inh inactive
C[C@]12c3[nH]c4cc(-c5ccco5)ccc4c3CCN1C(=O)[C@@H](CC(=O)NCC13CC4CC(CC(C4)C1)C3)C[C@@H]2C(=O)N1CCCCC1	Rpn11 inh 39.0 (no result: TPT1 inh) | Rpn11 inh conf inactive | MMP-2 inh inactive | Thrombin inh inactive
CCN1CCS/C1=C\C=C\C1=[N+](CC)CCS1	none (no result: Myeloid diff MLP, TPT1 inh)
O=c1[nH]c(CN2CCN(S(=O)(=O)c3ccccc3C(F)(F)F)CC2)nc2sc3c(c12)CCCC3	Rpn11 inh 71.0 | Rpn11 inh conf inactive | MMP-2 inh inactive | Thrombin inh inactive
CC(C)NC(=O)C1(C)CCN1C(=O)c1ccccc1Oc1ccccc1 (stereo not given)	none (no result: TPT1 inh)
O=S(=O)(Nc1ccon1)c1ccc(Br)s1	Rpn11 inh 52, HNF4A DNA FP 39 | Rpn11 inh conf inactive | MMP-2 inh inactive | Thrombin inh inactive
COC(=O)c1sccc1NC(=O)c1ccncc1	Rpn11 inh 47.5 | Rpn11 inh conf inactive | MMP-2 inh inactive | Thrombin inh inactive
CC(C)Nc1nc(NC(C)C)nc(Oc2ccc(=O)n(C)n2)n1	none
CCN(CC(=O)Nc1c(F)cccc1F)C(=O)c1ccc(C#N)cc1	none
Cc1onc(-c2ccccc2)c1C(=O)Nc1nncs1	none
CCOC(=O)C1=C(C)N=c2sc(=Cc3cc(Cl)c(OCC(=O)O)c(OC)c3)c(=O)n2C1c1ccccc1Cl (stereo not given)	Myeloid diff MLP active, Rpn11 inh 50.8 (no result: TPT1 inh) | Rpn11 inh conf inactive | MMP-2 inh inactive | Thrombin inh 65.2
S=C(NNc1ccnc2cc(Cl)ccc12)Nc1ccc(Cl)cc1Cl	Rpn11 inh 44 | Rpn11 inh conf inactive | MMP-2 inh 48 | Thrombin inh inactive
CC(=O)NC(Cc1ccccc1F)C(=O)NC1CCN(C(=O)Nc2ccc(C)cc2)CC1 (stereo not given)	none
COc1ccccc1N(C)c1cc2c(c3c1ccn3C)C1CCC2O1 (stereo not given)	Rpn11 inh 42 (no result: TPT1 inh) | Rpn11 inh conf inactive | MMP-2 inh inactive | Thrombin inh inactive
COc1ccc(-c2ccc(C#N)c(SCC(=O)Nc3sc4c(c3C#N)CCC4)n2)cc1OC	Rpn11 inh 83, HNF4A DNA FP 47 | Rpn11 inh conf inactive | MMP-2 inh inactive | Thrombin inh inactive
COc1ccc(/C=C/C(=O)c2ccc(C(=O)/C=C/c3ccc(OC)c(OC)c3)cc2)cc1OC	Rpn11 inh 55.8 (no result: TPT1 inh) | Rpn11 inh conf inactive | MMP-2 inh inactive | Thrombin inh inactive
Cc1ccc2nc(/N=C(\N)NC(=O)N3c4ccccc4Sc4ccccc43)nc(C)c2c1	Rpn11 inh 45 | Rpn11 inh conf inactive | MMP-2 inh inactive | Thrombin inh inactive
O=C(CCN1C(=O)/C(=C/c2ccc(F)cc2)SC1=S)NNC(=O)c1ccncc1	none
COc1ccc(-c2oc3ccccc3c(=O)c2OC(C)=O)cc1	none
O=[N+]([O-])c1ccc(/C=N/n2cnc3ccccc32)s1	Myeloid diff MLP inconclusive
CC1(C)Cc2c(C#N)c(NCCCO)nc(-c3ccccc3)c2CO1	Rpn11 inh 68, HNF4A DNA FP 28 | Rpn11 inh conf inactive | MMP-2 inh inactive | Thrombin inh inactive
Cc1sc2nc3c4ccccc4c(NCc4ccco4)nn3c(=O)c2c1C	Myeloid diff MLP active, Rpn11 inh 46.6 | Rpn11 inh conf inactive | MMP-2 inh inactive | Thrombin inh inactive
O=C(CSc1nnc(-c2ccco2)o1)c1ccc([N+](=O)[O-])cc1	Rpn11 inh 36 | Rpn11 inh conf inactive | MMP-2 inh inactive | Thrombin inh inactive
O=C(C[C@H]1C[C@H](C(=O)N2CCOCC2)[C@@]2(CCC3CCCC3)c3[nH]c4cc(-c5ccco5)ccc4c3CCN2C1=O)NCCC1=CCCCC1	Rpn11 inh 38.0 (no result: TPT1 inh) | Rpn11 inh conf inactive | MMP-2 inh inactive | Thrombin inh inactive
CCn1c(N2CCN(C(c3ccccc3)c3ccccc3)CC2)nc2c1c(=O)[nH]c(=O)n2C	none (no result: TPT1 inh)
CCc1nnc(NC(=O)CCN2C(=O)/C(=C/c3cc(OC)c(OC)c(OC)c3)SC2=S)s1	Rpn11 inh 48 | Rpn11 inh conf inactive | MMP-2 inh inactive | Thrombin inh 42
CNC(C)c1cc(OC)ccc1OC (stereo not given)	none

Screening results deposited in PubChem BioAssay by several laboratories.
